# Screen size: about 69,000 compounds; about 8,600 (12%) showed an effect of 50% or more. The entries come from a sample that favours strong results as a whole.
# Tested on: Plasmodium berghei
# Test: Screen against P. berghei liver stage (PbLuc), transformed with Luciferase, at 10uM
# Assay type: functional, HepG2
# Conditions: tested at 10 uM
row,SMILES,INHIBITION [%]
1,CN1CCN(CCNC(=O)C(OC2CCCC2)c2ccccc2)CC1 (stereo unspecified),35.2
2,CCOC(=O)c1cnn(C2CCN(C(=O)CC3C=CCC3)CC2)c1N (stereo unspecified),29.8
3,CS(=O)(=O)N1CC[C@H]2C[C@@H](C(=O)N3CCOCC3)O[C@@H]2C1,25.4
4,Cc1cccc(C(=O)N2CC[C@@H]3[C@H]2CCC(=O)N3c2ccccc2)n1,65.7
5,Cc1nn(C)c(N2CCOCC2)c1CNCc1ccc2c(c1)OCO2,7.67
6,O=C(c1cnco1)N1C[C@@H](O)[C@H](Oc2cccc(F)c2)C1,5.11
7,Cc1cn2nc(N3CCN(Cc4nc(C(C)C)no4)CC3)sc2n1,42
8,CCN1CC2(CC1=O)CN(C(=O)NC(C)C)CCN(C(=O)C(C)C)C2 (stereo unspecified),30.5
9,Cc1cnc(C(=O)N2C[C@@H]3CC[C@H]2CN(S(=O)(=O)N(C)C)C3)cn1,42
10,Cc1nn(C)c(C)c1CC(=O)N1CCCC(CNS(C)(=O)=O)C1 (stereo unspecified),50.2
11,COc1ccc(OC)c(CCNc2ncc(S(N)(=O)=O)s2)c1,-19.9
12,O=C(C[C@@H]1COC[C@H]2CN(CC3CCOCC3)C[C@@H]12)N1CCCCO1,76.4
13,CC(C)C(=O)N1CCCC(Cc2ncccn2)C1 (stereo unspecified),32.7
14,CN(C)CCN1C(=O)CCC12CCN(C(=O)CC1CC1)CC2,-12.2
15,c1cnn(C[C@@H]2C[C@@H]3CN(CC4CC4)CC[C@@H]3N2c2nccs2)c1,79.2
16,O=C(Cc1cccnc1)N1CCCC2(CCN(CC3CCOCC3)C2)C1 (stereo unspecified),18.5
17,CNC(=O)C1Cn2ccnc2C2(CCN(Cc3ccncc3)CC2)O1 (stereo unspecified),36.9
18,CC(c1nc(C2CC2)no1)N(C)Cc1ccc(C#N)cc1 (stereo unspecified),-4.4
19,Cc1nc(CN2CCC23CCN(Cc2ccoc2)CC3)cs1,26.7
20,O=C(NCc1cccnc1OCC(F)(F)F)N1CCOCC1,69.3
21,CN1CCN(c2ccc(NCc3ccc(OC(F)(F)F)cc3)cn2)CC1,83.2
22,CCn1nc(C(C)C)cc1C(=O)NCC1CCCN(c2ccccn2)C1 (stereo unspecified),45
23,O=C(c1cc(-n2cccn2)ccn1)N1CCOc2ccncc21,52.9
24,CN(C)C(=O)COC[C@]12COC[C@H]1CN(CC1CCC1)C2,-11.1
25,CN(Cc1ccccc1)C1COC2(CCN(Cc3nccs3)CC2)C1 (stereo unspecified),37
26,Cc1nc(CN2CCC3(CCN(Cc4nccn4C)CC3)C2=O)cs1,-11.2

row,SMILES,INHIBITION [%]
1,Cc1ccc(C)c(CN2CCOC(c3noc(C)n3)C2)c1 (stereo unspecified),8.53
2,N#CC1(C(=O)N2CCCN(Cc3cscn3)CC2)CCCCC1,-54.6
3,CC(C)C(=O)NCc1ccnc(Oc2ccc(F)cc2)c1,32.5
4,Cn1c(=O)oc2ccc(NC(=O)N3CCOCC3)cc21,53.9
5,Cc1noc([C@@H](C)NCc2cccc(Cl)c2)c1C(=O)O,48.2
6,Cc1cc(C(=O)NC2CCN(c3nnc(C)c(C)c3C#N)CC2)no1,3.87
7,CN(C)CCN1C[C@@H]2CN(C(=O)C3CC=CC3)C[C@@H]2C1=O,8.31
8,CNC(=O)c1ccc(C(=O)N2CCCC(n3ccnc3)C2)cn1 (stereo unspecified),18.2
9,CN1CCN(Cc2noc(CCc3nc(-c4ccccc4)no3)n2)CC1,74.4
10,COCCOCC1(CNCc2ccc(OC)cc2)C[C@@H](O)[C@@H](O)C1 (stereo partly specified),-1.12
11,COCc1nn(C(C)C)c2c1CCN(Cc1nccs1)C2,-11.6
12,O=C(c1cn(CC(=O)N2CCc3[nH]cnc3C2)c2ccccc12)C1CC1,12.6
13,CNC(=O)[C@@H]1CC[C@@H]2[C@@H](CCN2C(=O)N(C)C)O1,58.5
14,CN1C(=O)CC2(CCN(S(=O)(=O)N(C)C)CC2)c2ccccc21,27.5
15,Cc1cc(NC(=O)CNC2CCc3nc(C(C)C)nn3C2)no1 (stereo unspecified),-7.31
16,O=C(c1ccc[nH]1)N1CCn2cc(CN3CCCC3)nc2C1,18.8
17,CCc1nn(C)c(Cl)c1CN(CC)Cc1cnn(CC)c1,-21.9
18,CC(C)c1nc(CN(C)C2CCN(CCn3cc(C#N)cn3)C2)no1 (stereo unspecified),29.2
19,CCCNC(=O)NCc1ccccc1NS(=O)(=O)c1ccccc1,-24.7
20,CC1c2ncc(Cn3cncn3)n2CCN1C1CCOCC1 (stereo unspecified),2.01
21,CN(C)CC1COCCN1C(=O)C1(c2cccs2)CCCC1 (stereo unspecified),36.2
22,CSCCC(NC(N)=O)C(=O)Nc1ccc(-n2cccn2)nc1 (stereo unspecified),1.79
23,CC1CCCN(Cc2ccc(C(N)=O)cc2)C1 (stereo unspecified),50.5
24,CN1CCC(c2nnc3n2CCN(S(=O)(=O)c2ccccc2)C3)CC1,40.45
25,CCN(Cc1noc(CC(C)C)n1)Cc1cc2ccc(F)cc2[nH]c1=O,-7.65
